# Laboratory results: PubChem BioAssay
# Calls of active or inactive are those of the source.
# Experiments:
# [1] = optical density shifts of acrAB sulA E. coli – strain DRC41, OD650, 48 h, E. coli filamentation inducer project, primary screen (AID 1152); conditions: higher = more signal, called active from +8 up or from −8 down;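 further: E. coli MC1000 strain DRC41 lacking acrAB efflux pump and sulA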
# [2] = probe aLefty1 binding on compound microarray – biochemical, small-molecule microarray, 635/667 nm fluorescence, primary screen (AID 1153); conditions: higher = more signal;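 further: score merges spot fluorescence with signal-to-noise ratio from the scanned slide images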
# [3] = plasmodial surface anion channel blockers, osmotic lysis – cell-based, P. falciparum Indochina, OD700, 1 h, primary screen (AID 1154); conditions: P. falciparum Indochina infected RBC osmotic lysis, higher = more signal, called active from +8 up or from −8 down
# [4] = plasmodial surface anion channel blockers, osmotic lysis – cell-based, P. falciparum Indochina, OD700, 2 h, primary screen (AID 1155);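 further: lysis reports solute entry through the parasite surface anion channel PSAC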; conditions: P. falciparum Indochina infected erythrocytes, higher = more signal, called active from +8 up or from −8 down
# [5] = changes in parasitized red cell lysis, either direction – P. falciparum Indochina, OD700, 3 h, PSAC antagonist project, primary screen (AID 1156); conditions: P. falciparum-infected erythrocytes, osmotic lysis, higher = more signal, called active from +8 up or from −8 down
# [6] = plasmodial surface anion channel blockers, osmotic lysis – cell-based, P. falciparum Indochina, OD700, 18 h, primary screen (AID 1157); conditions: P. falciparum Indochina infected erythrocytes, osmotic lysis OD700, 18 h; higher = more signal, called active from +8 up or from −8 down
# [7] = S6 kinase pathway phospho-S6 level changes – cell-based, A549, cytoblot, luminescence, serum-stimulated, primary screen (AID 1158); conditions: 5 h, higher = more signal;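 further: serum-stimulated A549 lung adenocarcinoma cells; signal is phosphorylated S6 detected by cytoblot immunostaining with HRP secondary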
# [8] = target: NADPH oxidase 2 (Homo sapiens) (UniProt P04839); assay: compounds shifting NOX2 Amplex Red fluorescence – cell-based, HEK293-NOX2, PMA-stimulated, NOX inhibitor project, primary screen (AID 1159); conditions: 45 min, higher = more signal, called active from +8 up or from −8 down; further: test concentration not given here
# Sequence of NADPH oxidase 2 (Homo sapiens) (P04839 whole entry, looked up): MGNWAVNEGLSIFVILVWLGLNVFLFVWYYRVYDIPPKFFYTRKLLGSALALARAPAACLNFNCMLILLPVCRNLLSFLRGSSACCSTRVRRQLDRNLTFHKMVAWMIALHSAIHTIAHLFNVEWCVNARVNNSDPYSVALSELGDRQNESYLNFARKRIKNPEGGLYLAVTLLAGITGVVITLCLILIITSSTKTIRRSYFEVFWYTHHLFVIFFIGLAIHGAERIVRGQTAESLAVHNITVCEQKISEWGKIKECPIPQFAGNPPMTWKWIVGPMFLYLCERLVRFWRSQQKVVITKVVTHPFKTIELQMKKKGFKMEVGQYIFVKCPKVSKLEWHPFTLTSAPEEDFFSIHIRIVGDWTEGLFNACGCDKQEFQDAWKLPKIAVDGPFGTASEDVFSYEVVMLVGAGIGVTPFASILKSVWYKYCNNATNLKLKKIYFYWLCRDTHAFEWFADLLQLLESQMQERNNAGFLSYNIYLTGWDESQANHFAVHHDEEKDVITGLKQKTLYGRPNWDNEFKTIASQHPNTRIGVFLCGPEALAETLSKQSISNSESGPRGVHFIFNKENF
# [9] = target: NADPH oxidase 4 (Homo sapiens) (UniProt Q9NPH5); assay: compounds shifting NOX4 Amplex Red fluorescence – cell-based, HEK293-NOX4, tetracycline-induced, NOX inhibitor project, primary screen (AID 1160); conditions: HEK293-NOX4, Amplex Red H2O2 fluorescence, 45 min; higher = more signal, called active from +8 up or from −8 down
# Sequence of NADPH oxidase 4 (Homo sapiens) (Q9NPH5 whole entry, looked up): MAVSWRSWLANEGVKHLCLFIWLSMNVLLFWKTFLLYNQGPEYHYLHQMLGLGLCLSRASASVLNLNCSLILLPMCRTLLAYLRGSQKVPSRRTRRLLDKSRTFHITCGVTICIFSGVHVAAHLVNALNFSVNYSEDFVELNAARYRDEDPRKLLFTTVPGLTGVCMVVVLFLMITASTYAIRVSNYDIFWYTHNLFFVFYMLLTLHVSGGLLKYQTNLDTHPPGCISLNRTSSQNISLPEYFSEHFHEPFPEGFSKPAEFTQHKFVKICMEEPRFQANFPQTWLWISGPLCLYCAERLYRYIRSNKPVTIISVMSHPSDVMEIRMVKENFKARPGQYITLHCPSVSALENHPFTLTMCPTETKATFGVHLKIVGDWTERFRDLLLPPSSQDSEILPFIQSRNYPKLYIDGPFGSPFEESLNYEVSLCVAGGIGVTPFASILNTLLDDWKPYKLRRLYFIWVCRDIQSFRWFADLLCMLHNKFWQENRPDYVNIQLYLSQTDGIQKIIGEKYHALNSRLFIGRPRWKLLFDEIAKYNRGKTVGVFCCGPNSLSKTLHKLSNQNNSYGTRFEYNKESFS
# [10] = target: NADPH oxidase 5 (Homo sapiens) (UniProt Q96PH1); assay: compounds shifting NOX5 Amplex Red fluorescence – cell-based, HEK293-NOX5, NOX inhibitor project, primary screen (AID 1161); conditions: HEK293-NOX5, ionomycin, 45 min, higher = more signal
# Sequence of NADPH oxidase 5 (Homo sapiens) (Q96PH1 whole entry, looked up): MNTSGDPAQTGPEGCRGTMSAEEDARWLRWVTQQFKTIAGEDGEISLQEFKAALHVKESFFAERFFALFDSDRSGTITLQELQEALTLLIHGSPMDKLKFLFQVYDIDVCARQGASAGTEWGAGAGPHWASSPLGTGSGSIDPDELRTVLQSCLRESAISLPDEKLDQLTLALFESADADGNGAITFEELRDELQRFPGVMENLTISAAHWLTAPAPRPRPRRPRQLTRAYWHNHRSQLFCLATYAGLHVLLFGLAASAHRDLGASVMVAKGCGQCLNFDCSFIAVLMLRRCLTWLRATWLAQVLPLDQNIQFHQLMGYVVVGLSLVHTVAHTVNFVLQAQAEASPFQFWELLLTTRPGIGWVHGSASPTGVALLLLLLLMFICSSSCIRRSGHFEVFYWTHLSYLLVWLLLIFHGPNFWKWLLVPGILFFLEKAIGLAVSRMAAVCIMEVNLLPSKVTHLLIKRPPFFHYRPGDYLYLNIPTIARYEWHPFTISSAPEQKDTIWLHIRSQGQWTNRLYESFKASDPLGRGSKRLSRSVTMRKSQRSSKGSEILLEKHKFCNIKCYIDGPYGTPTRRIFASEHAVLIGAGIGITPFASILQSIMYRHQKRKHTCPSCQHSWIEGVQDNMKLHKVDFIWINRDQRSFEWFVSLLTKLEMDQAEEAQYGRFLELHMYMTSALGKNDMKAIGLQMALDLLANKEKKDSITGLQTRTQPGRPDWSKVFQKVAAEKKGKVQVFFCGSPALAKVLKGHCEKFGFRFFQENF
# [11] = compound effects on lung adenocarcinoma cell viability – A549, calcein-AM fluorescence, 48 h, basal, profiling panel (AID 1162); conditions: higher = more signal; further: test concentration not given here
# [12] = compound effects on differentiated 3T3-L1 adipocyte viability – cell-based, 3T3-L1 adipocytes, calcein-AM fluorescence, 48 h, basal, profiling panel (AID 1163); conditions: 3T3-L1 adipocytes viability, higher = more signal; further: test concentration not given here
# [13] = compound effects on hepatocellular carcinoma cell viability – HepG2, calcein-AM fluorescence, 48 h, basal, profiling panel (AID 1164); conditions: higher = more signal; further: test concentration not given here
# [14] = compound effects on multiple myeloma cell viability – MM1S, calcein-AM fluorescence, 48 h, basal, profiling panel (AID 1165); conditions: higher = more signal; further: test concentration not given here
# [15] = calcein-AM signal in unstimulated myeloma cells – cell-based, calcein-AM fluorescence, 48 h, PK04 Diversity Set, profiling panel (AID 1166); conditions: RPMI8226 myeloma viability, higher = more signal;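 further: cells grown under basal conditions without added stimulus; test concentration not given here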
# [16] = JC-1 mitochondrial signal, unstimulated HepG2 cells – cell-based, JC-1 fluorescence, 24 h, 100 nL compound, profiling panel (AID 1167); conditions: HepG2 mitochondrial potential, higher = more signal; further: test concentration not given here
# [17] = JC-1 mitochondrial signal, unstimulated adipocytes – cell-based, JC-1 fluorescence, 3T3-L1 adipocytes, 24 h, 100 nL compound, profiling panel (AID 1168); conditions: JC-1 mitochondrial fluorescence, higher = more signal, called active from +8 up or from −8 down; further: test concentration not given here
# [18] = JC-1 mitochondrial signal, unstimulated myeloma cells – cell-based, JC-1 fluorescence, RPMI8226, 24 h, 100 nL compound, profiling panel (AID 1169); conditions: JC-1 mitochondrial potential fluorescence, higher = more signal; further: test concentration not given here
# [19] = JC-1 mitochondrial signal, unstimulated MM1S myeloma – cell-based, JC-1 fluorescence, 24 h, 100 nL compound, profiling panel (AID 1170); conditions: MM1S mitochondrial potential, higher = more signal; further: test concentration not given here
# [20] = resazurin metabolic signal in A549 cells – cell-based, resazurin fluorescence, 24 h, PK04 Diversity Set, profiling panel (AID 1171); conditions: A549 viability, higher = more signal, called active from +8 up or from −8 down; further: test concentration not given here
Compound,z-score [1],composite z-score [2],z-score [3],z-score [4],z-score [5],z-score [6],z-score [7],z-score [8],z-score [9],z-score [10],z-score [11],z-score [12],z-score [13],z-score [14],z-score [15],z-score [16],z-score [17],z-score [18],z-score [19],z-score [20]
CC(C)C(O)C1C=CC2C(=O)N(c3ccccc3)C(=O)C2N1Nc1ccc([N+](=O)[O-])cc1 (stereo not given),-0.467 (inactive),0.0045,11 (active),1.48 (inactive),0.928 (inactive),0.779 (inactive),-0.326,-0.59 (inactive),-1.82 (inactive),-1.23,-0.821,-1.18,0.497,0.637,-0.023,-1.41,-1.37 (inactive),0.766,-1.07,-0.397 (inactive)
COCCOC(=O)N1C(=O)[C@@]2(c3cc(C#CCC(C(=O)OC)C(=O)OC)ccc31)[C@H](c1ccccc1OCCO)N1[C@H](c3ccccc3)[C@H](c3ccccc3)OC(=O)[C@H]1[C@@H]2C(=O)N1CCN(c2ncccn2)CC1,1.2 (inactive),1.16,2.83 (inactive),1.11 (inactive),1.28 (inactive),0.851 (inactive),-0.139,0.823 (inactive),0.656 (inactive),1.27,-0.0169,1.16,0.469,-1.59,-2.45,0.8,2.27 (inactive),-0.78,-0.522,0.934 (inactive)
C=CCNC(=O)[C@@H]1[C@H]2C(=O)O[C@H](c3ccccc3)[C@H](c3ccccc3)N2[C@H](c2ccccc2OCCO)[C@@]12C(=O)N(C(=O)OCCOC)c1ccccc12,-0.91 (inactive),0.238,2.92 (inactive),1.24 (inactive),-0.693 (inactive),1.05 (inactive),-0.458,1.88 (inactive),-0.691 (inactive),-0.1,-0.798,0.955,-1.69,-2.24,-3.37,-0.186,0.149 (inactive),-0.813,-0.287,-2.03 (inactive)
COC(=O)C(CC#Cc1ccc2c(c1)[C@]1(C(=O)N2)[C@H](C(=O)Nc2nc3ccccc3s2)[C@H]2C(=O)O[C@H](c3ccccc3)[C@H](c3ccccc3)N2[C@@H]1c1ccc(O)cc1)C(=O)OC,-1.2 (inactive),0.0809,1.14 (inactive),0.922 (inactive),-4.32 (inactive),1.3 (inactive),0.0065,1.28 (inactive),0.602 (inactive),-0.0824,0.567,0.823,1.49,-1.15,-3.43,-2.74,-0.383 (inactive),-1.31,-0.561,0.502 (inactive)
COC(=O)[C@@]1(Cc2ccc(OC)cc2)[C@H]2c3cc(C(=O)N(C)C)n(Cc4ccccn4)c3C[C@H]2CN1C(=O)c1ccccc1,-1.76 (inactive),0.771,1.63 (inactive),0.463 (inactive),1.01 (inactive),0.863 (inactive),0.704,0.188 (inactive),-1.32 (inactive),-2.73,-0.865,0.626,-0.319,-0.684,-1.31,2.05,-1.46 (inactive),0.155,0.016,-0.793 (inactive)
COc1ccc(CCNC(=O)[C@@]2(Sc3ccc(C)cc3)CC(=O)N(C3Cc4ccccc4C3)[C@@H]2c2ccc(CO)cc2I)cc1,0.657 (inactive),0.627,10.7 (active),1.95 (inactive),0.497 (inactive),0.768 (inactive),-0.123,1.51 (inactive),-1.66 (inactive),1.9,2.04,0.129,0.082,-2.56,-1.99,0.26,-0.279 (inactive),-0.597,-0.565,0.86 (inactive)
C=CCN1C(=O)[C@]2(O[C@H](CCn3cc([C@H](O)c4ccccc4)nn3)[C@@H]([Si](C)(C)c3ccc(OC)cc3)[C@@H]2C)c2cc(N3CCC3=O)ccc21,0.894 (inactive),0.188,3.76 (inactive),1.05 (inactive),2.62 (inactive),0.721 (inactive),2.02,0.632 (inactive),-0.709 (inactive),-1.74,-0.668,0.87,-1.39,-2.05,-2.95,2.75,0.85 (inactive),-0.949,0.507,-1.71 (inactive)
Cc1ccc(S[C@]2(C(=O)NCCCN(C)C)CC(=O)N(Cc3ccccc3C(F)(F)F)[C@@H]2c2ccc(CO)cc2)cc1,0.674 (inactive),0.337,0.926 (inactive),0.479 (inactive),0.298 (inactive),-0.0133 (inactive),0.104,-6.22 (inactive),0.165 (inactive),0.526,0.397,-0.22,0.41,0.306,0.595,1.47,0.0218 (inactive),0.139,0.427,-0.515 (inactive)
CCC(CC)C(O)C1C=CC2C(=O)NC(=O)C2N1Nc1ccc(Cl)cc1Cl (stereo not given),-1.69 (inactive),0.348,1.55 (inactive),0.65 (inactive),0.0089 (inactive),1.24 (inactive),-1.5,-0.017 (inactive),-4.41 (inactive),-2.93,-1.36,-0.326,-0.751,-1.38,-0.82,-2.18,-0.446 (inactive),-0.661,-0.246,-0.929 (inactive)
C[N+](C)(C)CCCCNC(=O)[C@H]1C[C@H]2C(=O)N3CCC[C@H]3C(=O)N2[C@H]1c1cccc(OCCO)c1,0.364 (inactive),0.0861,3.34 (inactive),0.503 (inactive),-0.78 (inactive),0.277 (inactive),-0.555,-1.52 (inactive),0.00366 (inactive),-1.41,-0.591,-0.682,-0.545,0.129,0.157,-0.901,-0.186 (inactive),-0.0988,-0.193,-0.699 (inactive)
[N-]=[N+]=NCc1ccccc1[C@@H]1OC(c2ccc(OCCCO)cc2)=N[C@]1(Cc1ccccc1)C(N)=O,-0.451 (inactive),0.0429,21.9 (active),4.7 (inactive),2.64 (inactive),1.03 (inactive),0.929,-2.06 (inactive),0.76 (inactive),-2.22,0.88,1.5,0.493,-0.527,-1.63,1.49,-0.534 (inactive),-0.75,-1.1,0.479 (inactive)
CCCC=C(CCC)[C@@H](NC(=O)c1cccs1)c1ccc(C(F)(F)F)cc1,-0.938 (inactive),0.504,3.15 (inactive),-0.119 (inactive),1.36 (inactive),-1.39 (inactive),1.42,-4.56 (inactive),-3.52 (inactive),-2.77,-1.43,0.203,-0.809,-1.41,-4.35,1.34,-0.229 (inactive),-0.393,-1.71,1.73 (inactive)
COc1ccc(C(O)C2C=CC3C(=O)N(Cc4ccccc4)C(=O)C3N2n2cnnc2)cc1OCc1ccccc1 (stereo not given),0.209 (inactive),0.142,1.3 (inactive),0.0118 (inactive),0.372 (inactive),-1.82 (inactive),1.42,-0.361 (inactive),-0.079 (inactive),0.384,0.187,0.534,-0.345,0.195,-1.79,-0.323,-1.06 (inactive),0.593,-0.882,0.18 (inactive)
N#Cc1ccc(NN2C(C(O)C(c3ccccc3)c3ccccc3)C=CC3C(=O)N(c4ccccc4)C(=O)C32)cc1 (stereo not given),-0.0948 (inactive),0.651,5.66 (inactive),0.96 (inactive),0.891 (inactive),1.24 (inactive),0.151,-1.99 (inactive),-2.82 (inactive),-2.49,0.825,-1.53,0.361,0.0017,0.103,0.913,-0.435 (inactive),-0.812,-0.379,-0.386 (inactive)
C=CC[C@@]1(C(=O)NCCN2CCOCC2)N=C(c2ccc(OCCCO)cc2)O[C@@H]1c1ccccc1N=[N+]=[N-],0.301 (inactive),0.144,31.2 (active),31.8 (active),2.48 (inactive),2.95 (inactive),-0.291,-1.67 (inactive),0.0137 (inactive),-1.73,0.391,-0.187,0.55,-0.669,-0.394,1.42,0.602 (inactive),-0.244,-0.322,-0.0072 (inactive)
NC(=O)[C@@H]1[C@H]2C(=O)O[C@H](c3ccccc3)[C@H](c3ccccc3)N2[C@H](c2ccc(O)cc2)[C@@]12C(=O)Nc1ccccc12,0.428 (inactive),0.157,1.19 (inactive),-0.619 (inactive),-0.267 (inactive),-2.21 (inactive),1.57,-1.93 (inactive),-1.13 (inactive),-0.42,-0.343,0.956,-0.19,-0.647,-0.07,-0.376,-0.0789 (inactive),-0.902,-0.079,-0.0543 (inactive)
